From PubChem BioAssay (EPA / NIEHS)
Values joined by “and” are separate entries in the source; they are usually repeats but may differ in a detail not shown here. Equal entries are not always repeated. Some compounds were tested as several samples or in several runs, with calls that do not always agree. Active and inactive are the calls of the source. The calls were made as follows: active = hit-call score of the fitted dose curve at least 0.9, where 1 is the maximum; inactive = score below 0.9.

read-out: Monocyte Chemoattractant Protein-1 (MCP1), CCL2 (gene 6347); experiment: BSK_hDFCGF_MCP1: BioMAP Diversity Plus: hDFCGF Assay for Monocyte Chemoattractant Protein-1 (MCP1) Biomarker Activity (AID 2284285); conditions: primary human foreskin fibroblasts
How it was run: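 Human foreskin fibroblasts (hDFCGF system) were exposed to compound and secreted MCP-1 was measured by ELISA after 24 hours. Activity was fitted relative to DMSO. Cytotoxicity was checked by SRB total-protein staining in parallel cultures.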

Row | Compound | outcome | AC50
1 | CC(C)C(=O)OCCc1ccccc1 | inactive | 
2 | C[N+](C)(C)CCCNS(=O)(=O)C(F)(F)C(F)(F)C(F)(F)C(F)(F)C(F)(F)C(F)(F)C(F)(F)C(F)(F)F |  | 44.8 µM (active) and 44.4 µM (active)
3 | CCCC(C)C(=O)OCC (centres undefined) | inactive | 
4 | Nc1nc(N)nc(-c2ccccc2)n1 | inactive | 
5 | O=C(O)C(F)(F)C(F)(F)C(F)(F)C(F)(F)C(=O)O | inactive | 
6 | Oc1ccccc1Cc1ccccc1O | inactive | 
7 | c1ccc(Nc2cccc3ccccc23)cc1 |  | 20.8 µM (active) and 14.2 µM (active)
8 | CC(CCC(=O)O)(c1ccc(O)cc1)c1ccc(O)cc1 | inactive | 
9 | CCCCCCCCCCCC(=O)N(C)CC(=O)O | inactive | 5.84 µM (active)

read-out: Intercellular Adhesion Molecule 1 (ICAM1), ICAM1 (gene 3383); experiment: BSK_hDFCGF_ICAM1: BioMAP Diversity Plus: hDFCGF Assay for Intercellular Adhesion Molecule 1 (ICAM1) Biomarker Activity (AID 2284287); conditions: primary human foreskin fibroblasts
How it was run: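 Primary human foreskin fibroblasts (hDFCGF system) dosed with chemical; ICAM-1 quantified by ELISA at 24 h relative to DMSO. Parallel SRB total-protein staining to assess overt cytotoxicity.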

Row | Compound | outcome | AC50
10 | CC(C)C(=O)OCCc1ccccc1 | inactive | 
11 | C[N+](C)(C)CCCNS(=O)(=O)C(F)(F)C(F)(F)C(F)(F)C(F)(F)C(F)(F)C(F)(F)C(F)(F)C(F)(F)F | inactive | 
12 | CCCC(C)C(=O)OCC (centres undefined) | inactive | 
13 | Nc1nc(N)nc(-c2ccccc2)n1 | inactive | 
14 | O=C(O)C(F)(F)C(F)(F)C(F)(F)C(F)(F)C(=O)O | inactive | 
15 | Oc1ccccc1Cc1ccccc1O | inactive | 
16 | c1ccc(Nc2cccc3ccccc23)cc1 |  | 33.6 µM (active) and 34.1 µM (active)
17 | CC(CCC(=O)O)(c1ccc(O)cc1)c1ccc(O)cc1 | inactive | 
18 | CCCCCCCCCCCC(=O)N(C)CC(=O)O | inactive | 

read-out: TIMP metallopeptidase inhibitor 2 (TIMP2), TIMP2 (gene 7077); experiment: BSK_hDFCGF_TIMP2: BioMAP Diversity Plus: hDFCGF Assay for TIMP metallopeptidase inhibitor 2 (TIMP2) Biomarker Activity (AID 2284289); conditions: primary human foreskin fibroblasts
How it was run: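 Primary human foreskin fibroblasts in the hDFCGF system, dosed for 24 h; TIMP-2 level measured by ELISA, fitted in the positive direction against DMSO; cytotoxicity checked in parallel by sulforhodamine B total protein staining.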

Row | Compound | outcome | AC50
19 | CC(C)C(=O)OCCc1ccccc1 | inactive | 
20 | C[N+](C)(C)CCCNS(=O)(=O)C(F)(F)C(F)(F)C(F)(F)C(F)(F)C(F)(F)C(F)(F)C(F)(F)C(F)(F)F | inactive | 8.16 µM (active)
21 | CCCC(C)C(=O)OCC (centres undefined) | inactive | 
22 | Nc1nc(N)nc(-c2ccccc2)n1 | inactive | 
23 | O=C(O)C(F)(F)C(F)(F)C(F)(F)C(F)(F)C(=O)O | inactive | 
24 | Oc1ccccc1Cc1ccccc1O | inactive | 
25 | c1ccc(Nc2cccc3ccccc23)cc1 |  | 33 µM (active) and 31.1 µM (active)
26 | CC(CCC(=O)O)(c1ccc(O)cc1)c1ccc(O)cc1 | inactive | 
27 | CCCCCCCCCCCC(=O)N(C)CC(=O)O | inactive | 
